# Screening results from PubChem.
# RecA splice inh – Mtb RecA intein splicing inhibitors, primary screen, biochemical, fluorescence, HTS; cell-free RecA intein splicing; inhibition, % (no concentration beside the values); actives 0.75% (n = 290,000); in the data active means inhibition above about 30%;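 further: 0% = vehicle wells and 100% = reference inhibitor control wells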
# CCHF vOTU inh – CCHFV vOTU protease inhibitors, primary screen, biochemical, Pep-AMC substrate, fluorescence; Crimean-Congo hemorrhagic fever virus L polyprotein viral ovarian tumor (vOTU) protease …; inhibition, % at 11.5 µM; actives 0.55% (n = 370,000); AID 651958, 2012; in the data active means inhibition above about 30%; further: 0% = vehicle wells with enzyme and 100% = no enzyme wells
# Mtb bLac sens – beta-lactam sensitization of Mtb H37Rv, H37Rv; M. tuberculosis H37Rv growth with meropenem, percent inhibition; inhibition, % at 25 µM; actives 0.27% (n = 330,000); AID 434955, 2010;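 further: growth measured after seven days incubation then overnight dye step; 0% = bacteria only wells and 100% = bacteria with antibiotic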
# GDH-TPI counter – GDH-TPI coupling enzyme inhibitors, primary screen, artefact control for M. tuberculosis FBA inhibitor project, biochemical, absorbance, full deck; actives 1.2% (n = 360,000); inhibition, % at 4.8 µM; GDH-TPI coupled enzyme counterscreen, NADH absorbance; in the data active means inhibition above about 30%;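 further: 0% = DMSO wells and 100% = wells lacking the enzyme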
# Mtb FBA inh – Mtb FBA enzyme inhibitors, primary screen, biochemical, fluorescence, strain H37Rv; purified M. tuberculosis FBA, fluorescence read-out; inhibition, % at 1 µM; actives 2.3% (n = 360,000); in the data active means inhibition above about 27%;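 further: 0% = vehicle and 100% = reference inhibitor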
# Target sequence (P9WQA3 whole entry, looked up): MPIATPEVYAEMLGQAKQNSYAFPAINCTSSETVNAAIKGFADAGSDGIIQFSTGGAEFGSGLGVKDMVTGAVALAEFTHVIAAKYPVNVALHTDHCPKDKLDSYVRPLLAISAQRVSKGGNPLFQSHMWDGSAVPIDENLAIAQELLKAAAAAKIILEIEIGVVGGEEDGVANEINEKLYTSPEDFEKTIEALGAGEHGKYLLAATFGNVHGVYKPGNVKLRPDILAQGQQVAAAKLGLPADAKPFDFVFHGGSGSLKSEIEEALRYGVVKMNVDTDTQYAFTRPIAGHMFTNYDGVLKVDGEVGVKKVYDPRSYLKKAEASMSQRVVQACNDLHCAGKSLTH
# GFP chromophore – counter-screen: blocks GFP chromophore formation, dose response, counter-screen, biochemical, fluorescence, homogeneous. shares compounds with RecA splice inh. cell-free GFP chromophore formation. EC50, µM. actives 83% (n = 2,100)
# * marks the source's active call; other numbers are inactive results; x = no result shown. Rows were chosen to be rich in hits. Some 4.2% of all compounds tested hit in one or more screens of this group. Unless noted, how the calls were made is not given here.
SMILES,RecA splice inh,CCHF vOTU inh,Mtb bLac sens,GDH-TPI counter,Mtb FBA inh,GFP chromophore
CC(C)c1[nH]nc2c1C(c1ccc(OC(=O)c3ccco3)cc1)C(C#N)=C(N)O2 (stereo not given),46.2*,13.1,99.0,5.8,4.3,20.1*
Cc1ccsc1C=Nc1ccc(O)cc1,77.6*,x,-4.6,11.4,4.2,36.2*
O=C(COc1ccc2ccc(=O)oc2c1)NC(Cc1ccc(Cl)cc1)C(=O)O (stereo not given),-1.0,-6.6,-2.0,13.7,18.1,x
O=[N+]([O-])c1ccc(Sc2cccc[n+]2[O-])c2nonc12,44.8*,-15.9,x,7.1,-5.4,19.4*
CN1c2ccccc2C(C)(C)C12C=Nc1c(ccc3ccccc13)O2 (stereo not given),78.9*,12.0,2.1,-16.8,15.8,25.1*
CCOc1cc(/C=C(\C#N)C(=O)Nc2cccc(C(=O)O)c2)cc(Br)c1OC(=O)c1ccc(OC)cc1,37.6*,7.3,12.1,14.9,19.2,20.8*
O=[N+]([O-])c1ccc(N2CCOCC2)nc1,0.2,-3.9,0.2,22.8,-2.6,x
COC(=O)C1=C(C)OC(N)=C(C#N)C1c1cccnc1 (stereo not given),0.1,-3.7,3.8,-4.3,2.0,x
COc1cc(/C=N/NC(=O)CC2(C)OCCCO2)ccc1OCc1ccccc1,39.4*,-16.2,-3.9,4.1,0.2,3.11*
COC(=O)COc1ccc(S(=O)(=O)NCc2ccc3c(c2)OCO3)cc1,x,-6.0,5.4,-2.9,0.2,x
Cc1[nH]nc2c1C(c1ccc(OC(=O)c3ccco3)cc1)C(C#N)=C(N)O2 (stereo not given),73.5*,-7.0,99.9,7.2,-3.1,32.7*
O=C(OC12CCCN(C1)/C(=C/c1ccccc1)C2)c1ccc(Cl)cc1 (stereo not given),x,6.9,x,x,x,x
Cn1ccc2c(-c3ccc(C(C)(C)C)cc3)cc3c(c21)C1CCC3O1 (stereo not given),x,28.8,x,x,11.4,x
CCN(Cc1cn(Cc2ccccc2)nn1)S(=O)(=O)c1ccccc1Br,x,-5.5,x,x,x,x
FC(F)(F)c1nnc(-c2ccccc2)nc1Oc1ccc(Cl)cc1Cl,61.2*,1.3,11.7,-5.8,-1.8,0.452*
NC(=O)Cc1cccc(C(=O)c2ccccc2)c1N,x,8.1,x,x,x,x
COCC(=O)Nc1cc(C)cn(Cc2cccc(C(F)(F)F)c2)c1=O,1.4,6.4,-4.8,8.5,-1.1,x
CCCc1[nH]nc2c1C(c1cccc(OC)c1)C(C#N)=C(N)O2 (stereo not given),41.9*,5.9,4.2,-1.2,3.1,38*
Cc1nn(-c2cccc(Cl)c2)c2c1C(c1ccncc1)C(C#N)=C(N)O2 (stereo not given),57.1*,19.6,-2.3,9.2,-2.8,23*
Cc1cccc(CSc2nc3c(c(-c4cccs4)c2C#N)CN(C)CC3)c1,61.2*,0.6,99.8,3.0,-3.0,25.4*
COC(=O)[C@]12C[C@H](CC(=O)NCCC(C)C)C(=O)N(Cc3cccc4ccccc34)C1=C[C@H](C(C)(C)C)O[C@@H]2C,x,28.8,x,x,x,x
Cc1ccc(-c2nnc3n2N=C(c2ccc4ccccc4c2)CS3)cc1,x,-0.8,x,x,x,x
Cc1cc(N2CCN(S(C)(=O)=O)C[C@H]2C)ccc1N1CCN(Cc2ccccc2)[C@H](C)C1,x,-0.9,x,x,x,x
COc1ccc(-c2csc3ncn(Cc4ccccc4)c(=O)c23)cc1,4.6,11.3,-16.1,15.4,0.7,x
Cc1ccc(S(=O)(=O)N(C(=O)c2ccncc2)c2ccc(OC(=O)c3ccncc3)c3ccccc23)cc1,47.1*,4.2,-0.8,5.5,0.7,0.747*
SMILES,RecA splice inh,CCHF vOTU inh,Mtb bLac sens,GDH-TPI counter,Mtb FBA inh,GFP chromophore
CCCOc1ccc(-c2cn3ccccc3n2)cc1[N+](=O)[O-],-3.3,8.3,7.3,13.6,3.8,x
COc1cccc(CCNC(=O)CCc2nc(-c3ccccc3F)no2)c1,x,-6.0,x,x,x,x
CCOc1cc(/C=C2/SC(=S)N(Cc3ccccc3)C2=O)ccc1O,32.9*,-5.1,7.8,13.7,-5.2,27.6*
CC(OC(=O)c1cc(O)c2ccccc2c1O)C(=O)Nc1ccc(C(N)=O)cc1 (stereo not given),73.1*,86.1*,-3.0,1.4,1.4,5.18*
CCC(C)C1C(C#N)=C(N)Oc2n[nH]c(-c3ccccc3)c21 (stereo not given),4.8,4.5,-4.2,2.4,-2.6,x
O=C(CCS(=O)NCc1ccccc1)NCc1ccccc1 (stereo not given),59.2*,x,-8.2,x,x,>38
CCc1cc(=O)oc2cc(C)cc(OCC(=O)NC(Cc3c[nH]c4ccc(O)cc34)C(=O)O)c12 (stereo not given),-4.3,-4.2,-2.4,8.3,12.4,x
CCCc1[nH]nc2c1C(c1ccc(OC)cc1OC)C(C#N)=C(N)O2 (stereo not given),79.1*,15.8,9.3,-4.2,-5.2,17.1*
COC(=O)C12CCCN1C1C(=O)N(Cc3ccc(C(N)=O)cc3)CC1C2 (stereo not given),x,-4.8,x,x,x,x
Nc1ccccc1S(=O)(=O)NC1=NCCCCC1,30.0*,-9.6,3.5,7.3,0.8,>38
Cc1c(C(C)c2ccccc2O)c2ccccc2n1C (stereo not given),x,-2.4,x,x,x,x
CCn1c(Cl)c(C=O)s/c1=N\S(=O)(=O)c1ccccc1,88.9*,9.0,-5.0,20.6,-0.7,14.7*
O=C(O)c1cc(Nc2cc(Cl)c3nonc3c2[N+](=O)[O-])ccc1O,96.7*,13.5,9.0,6.4,-25.9,1.88*
Cc1[nH]nc2c1C(C(C)C)C(C#N)=C(N)O2 (stereo not given),x,0.6,-18.2,1.3,0.7,x
Cc1[nH]n(-c2ccc([N+](=O)[O-])cc2)c(=O)c1C=NCCc1ccc(S(N)(=O)=O)cc1,-3.0,-5.1,-0.9,23.3,-1.8,x
O=c1[nH]cc(O)c(=O)[nH]1,89.0*,-1.8,-10.7,8.8,0.3,15.2*
FC(F)(F)c1cccc(Oc2nc(-c3ccccc3)nnc2C(F)(F)F)c1,57.8*,0.5,9.6,4.6,0.1,1.46*
Cc1c(O)c(CN(C)C)cc2c1oc(=O)c1ccccc12,-4.4,-9.4,20.8,20.0,1.5,x
O=C(CSc1nnc(COc2ccc(Cl)cc2)n1Cc1ccco1)Nc1cccc2ccccc12,x,7.1,x,x,x,x
O=S(=O)(Nc1ccc(Cl)cc1NS(=O)(=O)c1ccccc1)c1ccccc1,x,23.2,x,1.7,1.0,x
O=c1oc2cc(OCc3c(F)c(F)c(F)c(F)c3F)ccc2cc1-c1ccccn1,0.4,-3.2,75.6,-0.7,3.8,x
COc1cc(/C=C2/SC(=S)N(Cc3ccccc3)C2=O)ccc1OCC(=O)O,36.9*,16.4,5.8,11.4,-2.1,32.6*
COC(=O)[C@]12C[C@H](CC(=O)NCc3cccc(C(F)(F)F)c3)C(=O)N(Cc3cccc4ccccc34)C1=C[C@H](C(C)C)O[C@@H]2C1CC1,x,21.5,x,x,x,x
